Experimental data: PubChem BioAssay (NCATS)
Inconclusive results are not listed. A call without a number means that no potency is given here. More than one record can exist for a structure, and the calls need not agree. The source made the active and inactive calls. Calls follow the shape of the dose curve; as a rule, active = well fitted inhibition curve with a large enough effect; inconclusive = small, poorly fitted or top-dose-only effect; inactive = no such curve, though single readings can be large or run the other way.

Assay: Primary qHTS for small molecule stabilizers of the endoplasmic reticulum resident proteome: Secreted ER Calcium Modulated Protein (SERCaMP) assay (AID 1508630)
Conditions: SH-SY5Y GLuc-SERCaMP (Gaussia luciferase released on ER calcium loss) secretion, thapsigargin, luminescence; series mostly up to 38.4 µM
From the text: Assay Provider: Brandon K. Harvey Ph.D.
National Institute on Drug Abuse, National Institutes of Health, Baltimore, MD
Endoplasmic reticulum (ER) dysregulation is associated with human pathologies including neurodegenerative, cardiovascular, muscular, and diabetic conditions. Maintenance of ER calcium is critical for functions of the ER and its depletion can lead to loss of ER resident proteins, in a process termed exodosis. Therapeutic compounds capable of attenuating the redistribution of ER proteins under pathological conditions may slow or stop disease progression. To identify such compounds, we performed a quantitative high-throughput screen (qHTS) using the SERCaMP assay, which monitors secretion of ER resident proteins triggered by calcium depletion.
SERCaMP was initially developed as a reporter of ER calcium homeostasis using a Gaussia luciferase with a modified signal peptide and carboxy-terminus (GLuc-SERCaMP), modifications that confer secretion of the reporter in response to ER calcium depletion (Henderson et al., 2014). The assay was used to screen 9,501 compounds, including a collection of drugs approved by the FDA (US), EMA (EU), NHI (Japan), and HC (Canada) regulatory agencies (Huang et al., 2011). Since the SERCaMP reporter reflects the exodosis phenomenon (Trychta et al., 2018a), compounds identified in the screen have the potential to prevent exodosis by different mechanisms such as stabilizing ER calcium or augmenting ERS retrieval.
1. Henderson, M.J., Wires, E.S., Trychta, K.A., Richie, C.T., and Harvey, B.K. (2014). SERCaMP: a carboxy-terminal protein modification that enables monitoring of ER calcium homeostasis. Mol Biol Cell 25, 2828-2839.
2. Huang, R., Southall, N., Wang, Y., Yasgar, A., Shinn, P., Jadhav, A., Nguyen, D.T., and Austin, C.P. (2011). The NCGC pharmaceutical collection: a comprehensive resource of clinically approved drugs enabling repurposing and chemical genomics. Sci Transl Med 3, 80ps16.
3. Trychta, K.A., Back, S., Henderson, M.J., and Harvey, B.K. (2018a). KDEL Receptors Are Differentially Regulated to Maintain the ER Proteome under Calcium Deficiency. Cell Rep 25, 1829-1840 e1826.
SEQUENCE No. (1, 2, 3, etc.); […] (e.g., Cells, Incubation, Reagent, etc.); VALUE and DESCRIPTION.
1; Reagent; 5 uL; 1000 SH-SY5Y cells per wells
3; Compound; 23 nL; Control inhibitor / compound library
5; Reagent; 100 nM; Thapsigargin
7; Reagent; 1 uL; 0.5x coelenterazine
8; Detection; Luminescence; ViewLux imaging system
NOTES (numbers refer to sequence above)
1; SH-SY5Y human neuroblastoma cells stably expressing GLuc-SERCaMP (SH-SY5Y-GLuc-ASARTDL) cells were seeded in 1,536 well white tissue culture treated plates (Corning, Cat# 7464) in DMEM-high glucose-sodium pyruvate (ThermoFisher Scientific, Cat #10569) supplemented with 10% bovine growth serum (Hyclone), 10 U/ml penicillin (Gibco), 10 ug/ml streptomycin (Gibco), and 20 mM HEPES.
2; Assay plates were incubated for 5 hour at 37C in a humidified incubator containing 5% CO2.
3; qHTS libraries (23 nl, final concentrations of 1.53 uM, 7.67 uM, 38.3 uM) or controls (neutral control: DMSO, positive control: dantrolene) were added using a Kalypsis pin-tool Robotic System equipped with 1536 pinheads.
4; Cells were then incubated for 16 hours at 37C, 5% CO2.
5; Thapsigargin was added at 100 nM to deplete ER calcium stores.
6; Cells were incubated for 4 hour (37 °C, 5% CO2)
7; Gaussia luciferase in the medium was measured by adding 1 ul of 0.5x coelenterazine (final concentration 0.07x) prepared in Gaussia Luciferase Glow Assay Buffer (Pierce), without addition of the Cell Lysis Buffer Reagent.
8; Luminescence was measured using a ViewLux […] CCD imaging system (Perkin Elmer) equipped with clear filters. […] The same controls were also used for the calculation of the Z' factor, a measure of assay quality control, as previously described (Zhang et al., 1999). […]
Potency is read from the fitted curve at half-maximal effect.

| Structure (SMILES) | Potency |
| --- | --- |
| CCn1cc(C(=O)O)c(=O)c2cc(F)c(N3CCNCC3)cc21 | inactive |
| CC(=O)[C@H]1CC[C@H]2[C@@H]3CC=C4C[C@@H](O)CC[C@]4(C)[C@H]3CC[C@]12C | inactive |
| Nc1nc(N)c2nc(CNc3ccc(C(=O)NC(CCC(=O)O)C(=O)O)cc3)cnc2n1 (stereo not given) | inactive |
| CC(C)C1CCC(C(=O)N[C@H](Cc2ccccc2)C(=O)O)CC1 (stereo not given in full) | inactive |
| CC[C@H](NC(C)C)[C@H](O)c1ccc(O)c2[nH]c(=O)ccc12 | inactive |
| CO[C@@]12[C@H](COC(N)=O)C3=C(C(=O)C(C)=C(N)C3=O)N1C[C@@H]1N[C@@H]12 | inactive |
| COC(=O)Nc1nc2ccc(C(=O)c3ccccc3)cc2[nH]1 | inactive |
| CCOC(=O)[C@H](CCc1ccccc1)N[C@H]1CCc2ccccc2N(CC(=O)O)C1=O | inactive |
| COc1ccc(-c2ccc3cc(C(=O)O)ccc3c2)cc1C12CC3CC(CC(C3)C1)C2 | inactive |
| CCCc1cc(C(N)=S)ccn1 | inactive |
| CN(C)CCc1c[nH]c2ccc(CS(=O)(=O)N3CCCC3)cc12 | inactive |
| CC(=O)CC(c1ccccc1)c1c(O)c2ccccc2oc1=O (stereo not given) | inactive |
| CNCC[C@H](Oc1cccc2ccccc12)c1cccs1 | inactive |
| CO[C@@H]1[C@@H](OC(N)=O)[C@@H](O)[C@H](Oc2ccc3c(O)c(NC(=O)c4ccc(O)c(CC=C(C)C)c4)c(=O)oc3c2C)OC1(C)C | 31.6 µM (active) and inactive |
| NNC(=O)c1ccncc1 | inactive |
| Cc1nnc(C(=O)NC(C)(C)c2nc(C(=O)NCc3ccc(F)cc3)c(O)c(=O)n2C)o1 | inactive |
| C#CCN[C@@H]1CCc2ccccc21 | inactive |
| CC(C)(C)NC(=O)[C@H]1CC[C@H]2[C@@H]3CC[C@H]4NC(=O)C=C[C@]4(C)[C@H]3CC[C@]12C | inactive |
| CNS(=O)(=O)Cc1ccc2[nH]cc(CCN(C)C)c2c1 | inactive |
| CC1=NN(c2ccccc2)C(=O)C1 | inactive |

| Structure (SMILES) | Potency |
| --- | --- |
| NC(=O)c1ccc2[nH]ccc2c1 | inactive |
| CCOc1cc(N)c(Cl)cc1C(=O)NCC1CN(Cc2ccc(F)cc2)CCO1 (stereo not given) | inactive |
| NC(N)=NC(N)=NCCc1ccccc1 | inactive |
| Cc1oc(=O)oc1CN1CCN(c2cc3c(cc2F)c(=O)c(C(=O)O)c2n3C(C)S2)CC1 (stereo not given) | inactive |
| CC(C)OC(=O)OCOP(=O)(CO[C@H](C)Cn1cnc2c(N)ncnc21)OCOC(=O)OC(C)C | inactive |
| NC(=O)c1cccc(N)c1 | inactive |
| O=P(O)(O)C(O)(Cc1cccnc1)P(=O)(O)O | inactive |
| COC(=O)Nc1nc2ccc(S(=O)c3ccccc3)cc2[nH]1 (stereo not given) | inactive |
| CCCOc1ccc(C(=O)OCCN(CC)CC)cc1N | inactive |
| COC(c1ccccc1)(c1ccccc1)[C@H](Oc1nc(C)cc(C)n1)C(=O)O | inactive |
| N[C@@H](Cc1ccc(O)c(O)c1)C(=O)O | inactive |
| NC1(c2ccc(-c3nc4ccn5c(=O)[nH]nc5c4cc3-c3ccccc3)cc2)CCC1 | inactive |
| COc1cc([C@@H]2c3cc4c(cc3[C@H](O)[C@H]3COC(=O)[C@H]23)OCO4)cc(OC)c1OC | inactive |
| CC1=CC(=O)c2ccccc2C1=O | inactive |
| CCN(CC)CCn1c(=O)c(Cc2ccc(OC)cc2)nc2ccccc21 | inactive |
| CCN1CCCC1CNC(=O)c1cc(S(N)(=O)=O)ccc1OC (stereo not given) | inactive |
| N=C(N)c1ccc(OCCCCCOc2ccc(C(=N)N)cc2)cc1 | inactive |
| CC(C)(C#N)c1cc(Cn2cncn2)cc(C(C)(C)C#N)c1 | inactive |
| COc1cccc(N(C)C(=S)Oc2ccc3c(c2)CCCC3)n1 | inactive |
| O=NN(CCCl)C(=O)NC1CCCCC1 | inactive |
